Bioassay records: PubChem, National Center for Advancing Translational Sciences (NCATS)
KDM4E inh: inhibitors of human JMJD2E histone demethylase | JMJD2E catalytic domain, FDH-coupled NADH fluorescence (FDH is formaldehyde dehydrogenase) | B2RXH2 | Potency, µM (series often up to 57.1 µM), without a hit: at the top dose activity change, negative = inhibition, hits mostly inhibitors | actives 1.6% (n = 230,000); active = well fitted inhibition curve with a large enough effect, not every such curve was filed as active; inconclusive = small, poorly fitted or top-dose-only effect, or another doubt; inactive = no such curve, though single readings can be large or run the other way;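 also: 0% = wells with enzyme and -100% = buffer wells without enzyme; nearly all actives have a fitted effect of over 50% in size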
Target sequence (B2RXH2 1-337 limits assumed): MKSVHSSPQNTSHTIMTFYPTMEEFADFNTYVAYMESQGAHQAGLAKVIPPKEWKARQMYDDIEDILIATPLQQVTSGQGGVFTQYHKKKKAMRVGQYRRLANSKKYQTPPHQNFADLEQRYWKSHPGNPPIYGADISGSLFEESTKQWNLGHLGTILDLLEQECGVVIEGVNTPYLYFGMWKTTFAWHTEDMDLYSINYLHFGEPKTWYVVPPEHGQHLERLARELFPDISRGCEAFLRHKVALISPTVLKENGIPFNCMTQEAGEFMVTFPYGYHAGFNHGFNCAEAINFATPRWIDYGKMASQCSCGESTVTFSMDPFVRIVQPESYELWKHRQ
Tau fluor cs: counter-screen for tau fibril formation inhibitors | Potency, µM (doses to about 57.7 µM), inactives show at the highest dose activity change, negative = decrease | tau K18 P301L Alexa594 fluorescence, heparin fibrillization | AID 1463 | actives 0.93% (n = 280,000); also: nearly all actives have a fitted effect of over 55% in size
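Human tau K18 P301L (15 uM unlabeled, 0.24 uM Alexa 594-labeled) in 100 mM sodium acetate pH 7 with 20 uM heparin, 6 hr at 37 C. ThT 30 uM added, 1 hr ambient; Alexa 594 FP and total fluorescence read at 555/632 nm.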
Tau FP inhib: blocks human tau fibril formation measured by polarization. P10636. K18 P301L tau heparin fibrillization, Alexa594 FP, 6 h. Potency, µM (top dose mostly 57.7 µM), without a hit: top-dose activity, negative = inhibition, hits mostly inhibitors. actives 0.39% (n = 280,000). AID 1468; also: nearly all actives have a fitted effect of over 55% in size
Target sequence (P10636 561-689 P618L limits assumed): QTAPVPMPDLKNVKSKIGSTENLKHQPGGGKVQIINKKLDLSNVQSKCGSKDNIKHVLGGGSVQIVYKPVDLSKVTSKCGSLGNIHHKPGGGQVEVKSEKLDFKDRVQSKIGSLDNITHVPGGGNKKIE
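Compound effects on tau fibrillization are measured by Alexa 594 fluorescence polarization (ex 555, em 632 nm). K18 P301L tau is used at 15 uM with 0.24 uM labeled tracer, and 20 uM heparin induces aggregation over 6 hr at 37 C.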
RGS12 GoLoco inh: RGS12 GoLoco-Gai1 interaction inhibition. actives 0.44% (n = 230,000). Gai1:RGS12 GoLoco peptide FP, rhodamine, 10 min. Potency, µM (top dose mostly 61.6 µM), for inactives: at the top dose activity, negative = inhibition, most hits filed as inhibitors. P63096; active = well fitted inhibition curve with a large enough effect, not every such curve was filed as active; inactive = no such curve, though single readings can be large or run the other way; also: nearly all actives have a fitted effect of over 30% in size
Tau ThT inhib: inhibitors of human tau fibril formation, thioflavin T binding; P10636; recombinant tau K18 P301L (four-repeat tau fragment), heparin-induced fibrillization, ThT fluorescence; Potency, µM (titrated, usually from 57.4 µM), for the others: at the top dose activity, negative = inhibition, hits mostly inhibitors; actives 2.1% (n = 270,000); also: nearly all actives have a fitted effect of over 55% in size
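Tau K18 P301L fragment (15 uM unlabeled plus 0.24 uM Alexa 594-labeled) in 100 mM sodium acetate pH 7 with compound, fibrillization induced by 20 uM heparin for 6 hr at 37 C. Thioflavin T (30 uM) added, fluorescence read after 1 hr (ex 450, em 510 nm).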
* = called active by the depositor; ? = inconclusive; · = not tested or not shown; [ ] = another dose, or the depositor's remark. Sampled rows, rich in hits. Any-hit rate of the full collection: about 3.4%. Unless noted, calls follow the shape of the dose curve; as a rule, active = well fitted curve in the direction sought with a large enough effect; inconclusive = small, poorly fitted or top-dose-only effect, or another doubt; inactive = no such curve, though single readings can be large; an effect the other way counts as inactive or inconclusive. Unless noted, % is scaled to controls: 0 for no effect and ±100 for the full control effect; potency is read from the fitted curve at half-maximal effect.

SMILES	KDM4E inh	Tau fluor cs	Tau FP inhib	RGS12 GoLoco inh	Tau ThT inhib
O=C(O)c1ccccc1N/N=C/c1c(Sc2nnnn2-c2ccccc2)nc2ccccn2c1=O	-3.9%	?	-8.1%	112.1%	7.94µM*
CN(C)c1ccc(/C=C/c2ccc3ccccc3n2)cc1	22.4µM*	?	4.0%	27.0%	?
C=C(C)COc1ccc(-c2[nH]ncc2Oc2ccc(OC)cc2)c(O)c1	-15.9%	7.94µM*[quencher]	?	5.7%	?
O=c1/c(=C\c2cc([N+](=O)[O-])cc([N+](=O)[O-])c2O)sc2nc3ccccc3n12	?	?	?	160.0%	5.01µM*
Cc1ccc(/C=C/C(=O)c2ccccc(=O)c2O)cc1C	28.2µM*	?	-14.9%	18.9%	12.6µM*
NC(=O)c1cc(-c2ccccc2)sc1NC(=O)CN1CCCCC1	?	17.8µM*[quencher]	?	0.7%	-12.7%
COc1ccc(NC(=O)CN2C(=O)COc3ccc(S(=O)(=O)N4CCCCC4)cc32)cc1Cl	·	?	?	·	-4.3%
COC(=O)C(C)NC(=O)N1CCN(c2nnc(C)c3c(C)n(-c4ccc(Cl)cc4)nc23)CC1 (centres undefined)	·	12.6%	4.8%	·	8.8%
COc1ccccc1N1CSC2=C(C#N)C(c3ccc(SC)cc3)CC(=O)N2C1 (centres undefined)	22.4µM*	-24.4%	?	-32.1%	28.2µM*
C=C1C(=O)O[C@@H]2C[C@@H](C)[C@@H]3C=CC(=O)[C@@]3(C)[C@@H](OC(C)=O)[C@H]12	1.3%	-19.7%	?	-5.2%	3.98µM*
Cc1ccc(C(=O)Nc2cccc([N+](=O)[O-])c2)cc1S(=O)(=O)Nc1ccc(NC(=O)c2ccccc2)cc1	-4.6%	4.47µM*[quencher]	?	0.7%	-16.2%
CN(Cc1ccco1)c1ccnc(-c2cccnc2)n1	·	·	·	-8.2%	·
O=c1[nH][nH]cc1C=Nc1ccccc1O	25.1µM*	0.1%	3.1%	10.1%	-11.8%
CCn1c(CNc2ccc(C)cc2)nnc1SCC(=O)NCc1ccccc1	-8.4%	-4.6%	4.9%	2.7%	-5.0%
O=C(CSc1nc(-c2ccccc2)no1)N1CCCCC1	·	-19.9%	-1.8%	·	-14.9%
CC(C)(C)c1ccc(C(=O)CC(=O)c2cc(Cl)ccc2O)cc1	-17.1%	-14.0%	-4.9%	9.0%	-16.7%
c1cncc(CNc2nc(-c3ccoc3)nc3ccccc23)c1	?	?	?	1.2%	28.2µM*
C=CC1=C(C)/C(=C/c2[nH]c(Cc3[nH]c(/C=C4\NC(=O)C(C)=C4C=C)c(C)c3CCC(=O)O)c(CCC(=O)O)c2C)NC1=O	?	?	?	9.9%	10µM*
Cc1cc(C)cc(Nc2cc(C(=O)NC3CCC(C)CC3)c3ccccc3n2)c1 (centres undefined)	·	-15.6%	7.5%	·	-0.5%
O=C(CSc1nc2c([nH]c3ccccc32)c(=O)n1-c1ccccc1)Nc1ccccc1C(F)(F)F	·	-4.4%	?	·	6.2%
C=C(C)COc1ccc(-c2nc(N)ncc2Oc2ccc(OC)cc2)c(O)c1	-7.6%	?	?	-6.5%	-5.6%
CNC(=S)N/N=C/c1cc(Br)cc(Br)c1O	-1.9%	-0.6%	-0.5%	6.9%	4.9%
CCOc1ccc(CCNc2ncnc3onc(-c4ccc(Cl)cc4)c23)cc1	·	-9.8%	-1.8%	·	3.4%
Cc1ccc2c(CC(=O)NCc3ccccc3)coc2c1C	·	-14.2%	0.8%	·	-13.7%
CCCCOC(=O)c1ccc(NC(=O)/C=C/c2cccs2)cc1	?	?	14.1µM*	13.4%	13.8%
SMILES	KDM4E inh	Tau fluor cs	Tau FP inhib	RGS12 GoLoco inh	Tau ThT inhib
COc1ccc(S(=O)(=O)NCc2ccccc2)cc1	-4.7%	-5.2%	4.2%	-16.5%	-6.5%
CCOc1ccccc1N(CC)C(=O)c1cc2c(=O)[nH]c3ccc(C)cc3c2s1	·	-5.3%	3.9%	·	0.1%
CCCC1=NN2C(=N)/C(=C\c3ccc(SCc4ccco4)o3)C(=O)N=C2S1	?	-26.7%	-11.5%	325.5%	10µM*
Cc1ccc(NCC(=O)N=Nc2c(O)n(C)c3ccccc23)cc1	9.8%	-12.1%	11.9%	4.6%	?
Cc1cccc(CCNC(=O)c2sc3nc4n(c(=O)c3c2C)CCCC4)c1	·	-2.3%	-13.6%	·	?
Cc1nn(C(C)C(=O)Nc2ccccc2C(F)(F)F)c(=O)c2c1sc1ccccc12 (centres undefined)	·	-19.1%	-4.5%	·	?
